Test results reported in PubChem BioAssay AID488969 (Vanderbilt High Throughput Screening Facility, 2010).
The full ranking holds about 110,000 compounds; the median of “z-score” is about -0.1, and the highest 2% start at about 2. This is one part of a sample in which the highest values are shown more often than they occur. Activity calls are given as the source filed them.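 How the source made its calls: active means z-score in the third read window above 3 or below -3; inactive means the rest.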

These compounds were tested against Metabotropic glutamate receptor 8 (Rattus norvegicus) (UniProt P70579) (assay: rat mGluR8 modulators via GIRK flux, primary screen, cell-based, thallium flux, HTS (AID 488969)). Details: HEK293 rat mGluR8, GIRK (G protein-gated inwardly rectifying potassium channel) thallium flux, FluoZin2; at 10 µM; stronger effect = higher value; submaximal glutamate (EC20) added with thallium.
Sequence of Metabotropic glutamate receptor 8 (Rattus norvegicus) (P70579 whole entry, looked up): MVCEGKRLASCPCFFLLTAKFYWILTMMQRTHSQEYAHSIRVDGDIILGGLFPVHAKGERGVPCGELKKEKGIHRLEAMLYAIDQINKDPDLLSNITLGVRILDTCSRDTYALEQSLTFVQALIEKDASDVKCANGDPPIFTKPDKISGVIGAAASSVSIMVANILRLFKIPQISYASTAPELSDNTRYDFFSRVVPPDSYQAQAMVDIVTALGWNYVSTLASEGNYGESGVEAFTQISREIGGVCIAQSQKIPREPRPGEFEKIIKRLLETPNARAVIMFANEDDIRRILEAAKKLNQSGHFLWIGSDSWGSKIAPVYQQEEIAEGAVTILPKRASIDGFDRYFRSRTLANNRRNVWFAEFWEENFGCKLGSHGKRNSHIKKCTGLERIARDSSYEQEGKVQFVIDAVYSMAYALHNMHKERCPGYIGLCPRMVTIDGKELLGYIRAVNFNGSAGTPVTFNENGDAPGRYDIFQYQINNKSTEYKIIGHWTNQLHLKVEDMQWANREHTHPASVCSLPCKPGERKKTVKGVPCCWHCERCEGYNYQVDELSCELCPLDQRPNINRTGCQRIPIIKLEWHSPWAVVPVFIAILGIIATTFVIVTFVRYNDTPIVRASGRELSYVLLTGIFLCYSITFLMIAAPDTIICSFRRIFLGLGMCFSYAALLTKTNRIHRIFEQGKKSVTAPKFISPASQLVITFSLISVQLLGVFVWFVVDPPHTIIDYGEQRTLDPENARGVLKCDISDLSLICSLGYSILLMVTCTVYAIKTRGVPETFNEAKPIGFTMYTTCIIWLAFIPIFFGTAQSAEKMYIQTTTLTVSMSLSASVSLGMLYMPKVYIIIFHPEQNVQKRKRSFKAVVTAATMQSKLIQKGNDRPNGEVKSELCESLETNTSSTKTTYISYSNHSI
With `NS(=O)(=O)c1ccc(CCNC(=O)CSc2ccccc2)cc1` the z-score was 0.222. `Cc1cc(N2C(=O)C3C4c5ccccc5C(c5ccccc54)C3C2=O)no1` (centres undefined) gave a z-score of -0.47. `CC(=O)C1=C(C)NC(SCc2ccc(C#N)cc2)=C(C#N)C1c1ccco1` (centres undefined) was tested, and the z-score was 5.85 (active). Compound `CC(=O)Nc1ccc(NC(=S)Nc2ccccc2)cc1` has a z-score of -0.0688. `O=C(CC1Nc2ccccc2NC1=O)NCCc1ccccc1` (centres undefined) was tested, and the z-score was -0.0324. Work on `COc1ccccc1-n1c(=O)[nH]c2c(C(N)=O)nc(C3CCCCC3)nc21` yielded a z-score of -0.356. With `CCN(CC)c1ccc(C(=O)N/N=C(\C)c2ccc(OC)c(OC)c2)cc1` the z-score was 0.585. For `Cc1c(NC(=O)C(=O)/C=C(\O)c2ccc(Cl)cc2)c(=O)n(-c2ccccc2)n1C`, the z-score was 2.16. `CCOC(=O)N1CCN(C(=O)C2CC(c3cc(OC)ccc3OC)=NO2)CC1` (centres undefined) gave a z-score of -0.594. Compound `Cc1nc(C(F)(F)F)nc(Nc2ccc(Br)cc2)c1C#N` has a z-score of -0.188. In the case of `CCSc1nnc(NC(=O)[C@@H](NC(=O)c2ccccc2)C(C)C)s1`, the z-score is reported as -0.168. Work on `Cc1nc(SCC(=O)Nc2cc(C)on2)c2c3c(sc2n1)CCCC3` yielded a z-score of 2.03. `Fc1cccc(Cl)c1CSc1nnc(COc2cccc3cccnc23)o1` gave a z-score of -0.675. With `CC(C)(C)c1ccc(OCc2ccc(C(=O)N/N=C/c3ccc([N+](=O)[O-])cc3)o2)cc1` the z-score was -0.4. With `CCOC(=O)C1CCCN(C(=O)COc2ccccc2O)C1` (centres undefined) the z-score was 0.0285. With `COc1cc(/C=N/NC(=O)C(=O)Nc2ccccn2)ccc1O` the z-score was -0.198. In the case of `CC(=O)Nc1ccccc1C(=O)N1CCc2ccccc21`, the z-score is reported as 1.03. `Cc1cc(NS(=O)(=O)c2ccc(NC(=S)NC(=O)c3ccccc3)cc2)no1` gave a z-score of 2.22. Work on `O=C(Nc1nc2ccccc2s1)c1cc(-c2ccccc2)nn1-c1ccccc1` yielded a z-score of 1.18. `O=c1[nH]cnc2scc(-c3ccccc3)c12` showed a z-score of 0.259. For `CS(=O)(=O)N1CCN(c2ccc(NC(=O)c3cccnc3Cl)cc2)CC1`, the z-score was 0.393. In the case of `CC(C)(C)c1ccc(C(=O)NC(=S)Nn2cnnc2)cc1`, the z-score is reported as 3.11 (active). `COc1ccccc1NC(=O)Cc1nn(C)c(=O)c2ccccc12` showed a z-score of -0.677. With `CCn1c(-c2cc(-c3cccc(OC)c3)nc3ccccc23)n[nH]c1=S` the z-score was 1.92. For `O=C1NCCN1C(=O)c1ccccc1F`, the z-score was 0.555. For `CS(=O)(=O)N(CC(=O)NCc1ccco1)c1ccc(Cl)c(C(F)(F)F)c1`, the z-score was 4.31 (active). In the case of `O=C1NC(=S)SC1=C1CCCCCC1`, the z-score is reported as 17.1 (active). `Cn1cnnc1SC(C(=O)Nc1ccc(F)cc1)c1ccccc1` (centres undefined) was tested, and the z-score was -0.0653. `CCOC(=O)c1c(NC(=S)Nc2ccccc2)sc2c1CCCCC2` was tested, and the z-score was 3.94 (active). `CCOC(=O)c1ccc(N2C(=O)CC(N3CCC(O)(c4ccc(Cl)cc4)CC3)C2=O)cc1` (centres undefined) showed a z-score of 0.433. `Cc1ccccc1CSCc1nc2ccccc2[nH]1` showed a z-score of -0.127. For `O=C(O)c1ccccc1SC1CC(=O)N(C2CCCCC2)C1=O` (centres undefined), the z-score was -0.0935. Compound `CCn1c2ccccc2c2cc(N)ccc21` has a z-score of -0.216. For `O=C(COC(=O)c1cccc(N2C(=O)c3ccccc3C2=O)c1)Nc1ccccc1`, the z-score was 5.13 (active). In the case of `O=C(Cc1ccccc1)Nc1c[nH]c(=O)[nH]c1=O`, the z-score is reported as -0.449. `Cc1cc(C(=O)COc2ncnc3sccc23)c(C)n1C1CC1` showed a z-score of -0.349. `CC(C)(C)NCC(O)COc1c(F)cc(Br)cc1F` (centres undefined) was tested, and the z-score was 0.622. `COc1cc(CNCC(C)C)cc(Br)c1OCC(=O)Nc1ccccc1` gave a z-score of 2.21. With `CCOC(=O)c1cc2c(ccn2C)n1CC(=O)N(Cc1ccccc1)c1ccc(F)cc1` the z-score was 1.2. `S=c1[nH]nc(-c2ccccn2)n1/N=C/c1cccs1` gave a z-score of -0.126. With `CN(C)S(=O)(=O)c1cccc(C(=O)NC2CCCc3ccccc32)c1` (centres undefined) the z-score was -0.104. For `Fc1ccccc1CNC(=S)Nc1ccc(Cl)cc1`, the z-score was 2.23. In the case of `O=C(NC(=S)Nc1ccccc1N1CCCC1)c1ccc([N+](=O)[O-])cc1`, the z-score is reported as 14.4 (active). Compound `CCOC(=O)c1c(-c2ccc(C)cc2)csc1NC(=S)NC(=O)c1ccccc1` has a z-score of 0.153. Work on `CCS(=O)(=O)N1CCN(c2ccc(Cl)cc2[N+](=O)[O-])CC1` yielded a z-score of 0.325. For `Cc1sc2ncnc(SCC(=O)N3CCCC3=O)c2c1C`, the z-score was 2.71. `CCCN1CNC(=S)N(c2ccc(C(=O)OCC)cc2)C1` gave a z-score of -2.04. Work on `CC1CCC(NC(=O)Nc2cccs2)CC1` (centres undefined) yielded a z-score of 0.643. In the case of `Oc1oc(-c2ccccc2)nc1C=Nc1cccc2ccccc12`, the z-score is reported as -0.00127. Compound `Cc1cc(NC(=O)CSc2nc3sc4c(c3c(=O)n2C)CCCC4)no1` has a z-score of 0.943. Work on `Cc1cccc(/C=N/n2c(-c3ccncc3)n[nH]c2=S)c1` yielded a z-score of -0.531. Compound `CCOC(=O)c1nnn(CC(=O)Nc2ccccc2OC)c1C(=O)OCC` has a z-score of -0.326. Compound `O=C(CCN1C(=O)c2ccccc2C1=O)Nc1sc2c(c1C(=O)NCC1CCCO1)CCC2` (centres undefined) has a z-score of -0.294. For `O=c1/c(=C/c2ccccn2)sc2nc3ccccc3n12`, the z-score was 0.539. `CC(C)(C)NC(=O)c1cc(Cl)ccc1[N+](=O)[O-]` gave a z-score of -0.172. In the case of `O=C(CSc1ncn(-c2ccccc2)n1)NCc1ccccc1`, the z-score is reported as -0.242. `CCCNCC1C(Oc2ccc(Cl)cc2)C(=O)N1c1ccccc1C` (centres undefined) gave a z-score of 1.55. For `CCOc1[nH]n(-c2ccc(Cl)cc2)c(=O)c1C=Nc1ccc(C)cc1`, the z-score was -0.176. For `Fc1cccc2sc(Nc3nc4c(F)cccc4s3)nc12`, the z-score was 2.09. Compound `O=C1CCCc2c1cc(C(=O)NC1CCSC1=O)c(=O)n2-c1ccccc1` (centres undefined) has a z-score of -0.276. In the case of `COc1ccc(C/C(C)=N/NC(=S)Nc2ccc(C)c(C)c2)cc1`, the z-score is reported as 1.65. `CNc1oc(-c2ccco2)nc1C#N` showed a z-score of 0.498. `C=C(C)CNC(=S)N/N=C/c1ccc(N2CCOCC2)cc1` showed a z-score of 0.134. In the case of `Cc1ccc(NC(=O)c2ccc(CSc3nnnn3C)cc2)cc1`, the z-score is reported as -0.174. Compound `CC1=CC(C)(C)n2c(O)c(N=NC(N)=S)c3cccc1c32` has a z-score of 2.69. `Cc1cccc(NC(=O)CSc2nsc(SCC(=O)Nc3cccc(C)c3)c2C#N)c1` showed a z-score of -0.0761. `COCCCNS(=O)(=O)c1ccc(SC)cc1` gave a z-score of -0.232. `CC(C)COP(=O)(OCC(C)C)C(O)c1ccc(F)cc1` (centres undefined) gave a z-score of 0.263. For `COc1ccc(C(=O)NC(=S)N2CCC(C)CC2)cc1`, the z-score was 14.2 (active). Compound `COC(=O)c1cc(C(=O)OC)cc(N2C(=O)CC(Sc3nc(C)cc(C)n3)C2=O)c1` (centres undefined) has a z-score of 0.178. For `O=C(CSc1ncnc2c1cnn2-c1ccc(Cl)cc1)NCc1ccc2c(c1)OCO2`, the z-score was 3.12 (active). `O=C(NC(=S)NCC1CCCO1)c1ccc(Cl)cc1Cl` (centres undefined) showed a z-score of -0.218. `Cc1ccc(-n2nc(-c3cccnc3)cc2C(=O)N2CCOCC2)c(C)c1` gave a z-score of 0.372. With `Oc1ccc(N=Nc2c(O)ccc3ccccc23)cc1` the z-score was -0.0552. Compound `Cc1ccc(CNC(=O)COc2ccccc2-c2ccccc2)cc1` has a z-score of -0.0564. Work on `Cc1csc(N(C(=O)c2cccc(S(=O)(=O)N(C)C)c2)c2ccccc2)n1` yielded a z-score of 2.2. `CCOCCCNC(=O)c1ccc(CS(=O)(=O)Cc2cccc(C)c2)o1` gave a z-score of 0.789. Work on `CCCCn1c(-c2ccoc2C)n[nH]c1=S` yielded a z-score of 0.216. With `COc1ccc(/C=C/C(=O)NC(=S)NN2CCCCC2c2cccnc2)cc1` (centres undefined) the z-score was 0.454. For `COc1cc2c(cc1OC)CN(C(=O)C(C)(C)C)CC2`, the z-score was -0.104. With `Cc1ccc(-c2nnc(Nc3ccccc3)o2)cc1` the z-score was 1.1. For `CC(=O)/C(=N\Nc1ccccc1)Sc1nnc(-c2ccccc2)n1-c1ccccc1`, the z-score was -0.24. `Cc1cc(C)nc(SCc2nnc(SCC(=O)NCc3ccco3)n2-c2ccccc2)n1` showed a z-score of -0.73. Work on `CC(C)Oc1cccc(C(=O)NC(=S)Nc2cccc(NC(=O)c3ccccc3Cl)c2)c1` yielded a z-score of -0.41. Work on `O=c1c2c(n3nnnc3n1Cc1ccccc1)-c1ccccc1CC21CCCC1` yielded a z-score of 0.0259. Compound `O=c1c2ccccc2[nH]c(=S)n1Cc1cccs1` has a z-score of 2.21. `Cc1cc(C(=O)NCc2ccccc2F)cs1` gave a z-score of -0.288. Compound `COC(=O)N/N=C/c1cc(C)n(-c2cccc3ccccc23)c1C` has a z-score of 0.0823. `CCCn1c(SCC(=O)Nc2nnc(-c3ccccc3)s2)nnc1-c1ccccn1` showed a z-score of -0.176. Work on `CCOC(=O)C(NC(=O)CC)(Nc1nc2c(s1)CCCC2)C(F)(F)F` (centres undefined) yielded a z-score of -0.0129. Work on `COc1ccc(/C=C2\CCCc3c2nc2ccccc2c3C(=O)OCC(=O)c2c(N)n(C)c(=O)n(C)c2=O)cc1` yielded a z-score of -0.224. `Cc1cc(OCC(=O)O)c2ccccc2n1` gave a z-score of -0.146. `C=CCn1c(SCC)nc(O)cc1=O` gave a z-score of -0.0583. Compound `C=CCCC(=O)Nc1nc(C)c(-c2csc(Nc3ccc(Cl)cc3Cl)n2)s1` has a z-score of -0.203. `O=S(=O)(c1ccc(NC(=S)Nc2ccc3c(c2)OCO3)cc1)N1CCOCC1` gave a z-score of 0.154. For `Cc1ccn2c(NC3CCCCC3)c(C)nc2c1`, the z-score was -0.312. For `O=C(c1ccc(OCC2CCCO2)cc1)N1CCN(c2ccccc2)CC1` (centres undefined), the z-score was -0.525. `CCc1cc(C(=O)NNC(=S)Nc2ccccc2C)cs1` showed a z-score of 1.47. In the case of `O=C(O)CCCn1nc(C(F)(F)F)c2c1CCCCC2`, the z-score is reported as -0.241. For `Cc1ccc(N=Nc2c(C)[nH][nH]c2=O)c(C)c1`, the z-score was 0.772. `CC1CCCN(C(=O)CSCC(=O)Nc2nc(-c3cccs3)cs2)C1` (centres undefined) gave a z-score of 0.503. For `S=c1[nH]nc(-c2ccco2)n1/N=C/c1ccc(Cl)cc1`, the z-score was -0.0483. In the case of `O=C(NC(=S)Nc1nc2c(ccc3ccccc32)s1)c1cccs1`, the z-score is reported as 2.78. With `Cc1ccc(CNC(=O)COC(=O)CSc2cc(C)c(Br)cc2C)cc1` the z-score was 0.22. In the case of `S=C(NC12CC3CC(CC(C3)C1)C2)N1CCCC1`, the z-score is reported as -0.0857. Compound `CS(=O)(=O)N(CCc1ccccc1)CC(=O)NCc1cccnc1` has a z-score of 0.68. For `CC(=O)N1CCC(N(CCN2CCOCC2)C(=S)Nc2cc(C)ccc2C)CC1`, the z-score was -0.0971. With `O=C(CCn1c(=S)[nH]c2ccccc2c1=O)NCC1CCCO1` (centres undefined) the z-score was -0.275. For `CCN1CCN(CCn2c(=S)[nH]c3ccccc3c2=O)CC1`, the z-score was 0.66.
